How the values were obtained:
Assay in all cases: PBM binding z-score (relative to random genomic background probes); higher = stronger binding; sequences stand for … in GC…GCGATTGACAGCGTAGAATGAAGG
[1] = system: PPARg:RXRa DBDmut IVT, anti-RXR (DBD mutation: RXRa K156A/R161A, NR concentration 270 nM, RXRa partner concentration 90 nM)
Summary of the method: (§1)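 Ligand-free nuclear receptor dimers were applied to custom Agilent 4×180K protein-binding microarrays whose double-stranded probes carried direct-repeat seeds, single-nucleotide variants, half-site ablations and random human genomic background sequences in 34-nt variable regions. Incubation lasted 1 h. Binding z-scores were computed against the random background probes from regression-normalized fluorescence.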

[2] = system: PPARg:RXRa IVT, anti-PPARg (NR concentration 270 nM, RXRa partner concentration 90 nM)
Summary of the method: as §1

[3] = system: PPARg DBDmut:RXRa IVT, anti-PPARg (DBD mutation: PPARg1 K132A/R137A, NR concentration 270 nM, RXRa partner concentration 90 nM)
Summary of the method: as §1

[4] = system: PPARg DBDmut IVT, anti-PPARg (DBD mutation: PPARg1 K132A/R137A, NR concentration 270 nM)
Summary of the method: as §1

[5] = system: PPARg homodimer (NR concentration 180 nM)
Summary of the method: as §1

[6] = system: PXR:RXRa (NR concentration 270 nM, RXRa partner concentration 90 nM)
Summary of the method: as §1

[7] = system: PXR homodimer (NR concentration 270 nM)
Summary of the method: as §1

[8] = system: RARa:RXR (NR concentration 270 nM, RXRa partner concentration 90 nM)
Summary of the method: as §1

[9] = system: RARa homodimer (NR concentration 270 nM)
Summary of the method: as §1

[10] = system: RARb:RXRa (NR concentration 270 nM, RXRa partner concentration 90 nM)
Summary of the method: as §1

Row | Sequence | PBM binding z-score [1] | PBM binding z-score [2] | PBM binding z-score [3] | PBM binding z-score [4] | PBM binding z-score [5] | PBM binding z-score [6] | PBM binding z-score [7] | PBM binding z-score [8] | PBM binding z-score [9] | PBM binding z-score [10]
1 | CCTACTAGGCCATCAGGTCATTGATATCAACGTT | 6.04 | 5.32 | 0.857 | 0.291 | 1.87 | 2.04 | 1.66 | 2.59 | 1.47 | 2.45
2 | TCGAGTAGGTTTGTCGGGGCATTCAGCCAACATA | 0.713 | 0.173 | -1.6 | -0.328 | 0.186 | 0.311 | -0.236 | 0.224 | -0.837 | 0.0444
3 | ACTATTAGTCGACTTAGGGCAACCGATACGACGC | 0.19 | 0.646 | 0.629 | 1.12 | -0.309 | -0.188 | -0.351 | 0.128 | -0.494 | 0.711
4 | CTACCAAGGTGAACAAGGTCTTTGATTACTATTC | 2.51 | 2.75 | 0.785 | 0.293 | 0.597 | 0.752 | 0.0854 | 0.973 | 0.482 | 1.72
5 | TCTAGTTGATCACGGAGGTCACACACGACGGGTA | 1.39 | 2.26 | 0.727 | 1.1 | 2.02 | 4.29 | 1.44 | 4.94 | 0.922 | 3.24
6 | CTCGAAAGGTCGTGCTCAGGTAAGTATACCAAAC | 0.999 | 1.78 | 0.44 | -0.41 | 1.63 | 3.24 | 0.482 | 3.73 | 0.0606 | 3.99
7 | AAATGTAGGTTAGCTGGGGTCATTCAGACTAGGC | 7.19 | 7.11 | 4.54 | 3.23 | 3.17 | 6.55 | 4.04 | 6.04 | 0.836 | 3.28
8 | TCTGCTAGGTCAGTTTGTCAGCTAACGAGCTGCC | 2.1 | 2.5 | 0.124 | 0.15 | -0.156 | 0.322 | -0.604 | 0.454 | -0.407 | 2.72
9 | ATCGAAAGGTCGACGACGTGAGTATACACCGTTT | 0.416 | 1.22 | 1.4 | 1.43 | 1.37 | 2.32 | -0.182 | 3.07 | 0.0928 | 3.72
10 | GGAACGAGGGCATTCGAGTTGGTAGCATGGCGAT | 3.06 | 2.06 | -0.924 | 0.13 | -0.0441 | 2.69 | 0.354 | 0.386 | -0.393 | 1.86
11 | ACTATTAGTTGACTTAGGACAACCGATACGACGC | -0.129 | 0.214 | 1.42 | 1.67 | 1.07 | 0.411 | 0.511 | 0.675 | 0.875 | 0.665
12 | GCTAGCAGGCCATTTGGGTCACTGAATGACGGGC | 1.8 | 2.35 | -0.118 | -0.738 | -0.224 | 0.537 | -0.19 | 0.876 | -0.661 | 1.49
13 | ATATGTAGTTTACATCCGGGTCATTCAGGCTATG | 1.36 | 2.27 | 1.09 | 1.65 | 1.01 | 2.91 | 3.16 | 2.85 | 0.262 | 1.51
14 | CCAACTAGGTCAGAACAGGACAGTGAAGGATGAT | 6.64 | 6.66 | 2.08 | 1.17 | 1.73 | 1.13 | 0.914 | 2.07 | 1.58 | 2.98
15 | ACTCGGAGGACAAAGGTCAAAGCTACGCCAGTGA | 1.44 | 4.45 | -0.163 | -0.288 | 3.24 | 5.4 | 0.776 | 6.35 | 0.304 | 5.24
16 | AATACAGGGTCCCTAGGCCAGAGTAGGTACGAAT | -0.243 | 0.245 | -0.698 | -1.31 | -0.659 | -0.49 | -0.525 | -0.409 | 0.104 | 0.138
17 | TAGCCTAGGTCATGGGCCAGTATCCCACGCGAAC | 1.1 | 3.14 | 0.396 | -0.233 | 1.33 | 1.43 | -0.353 | 2.55 | -0.117 | 3.74
18 | CCTTACGGGTCAAGGTTATAGCGCGGGTGGTACG | 2.04 | 3.57 | -0.278 | 0.175 | 1.9 | 3.27 | -0.0779 | 3.94 | 0.367 | 4.29
19 | AGAACGAGGGCAGGCTGAGTTGATAGCAGAGTAG | 2 | 1.53 | 0.0574 | -0.0164 | -0.517 | 0.169 | -0.0945 | -0.281 | -0.536 | 1.63
20 | TCATATAGGTAATGCAGGTGAAAGTCGGCATCTA | 4.18 | 4.3 | 0.872 | 1.17 | 0.782 | 0.415 | 0.211 | 0.602 | 0.52 | 0.41
21 | GCTCGGAGGACAAAGTCAGAGCTTTGTCCGTAGA | -1.01 | -0.327 | -0.892 | -1.25 | -0.791 | -0.547 | -0.9 | -0.547 | -1.22 | 0.845
22 | TTACCCAGGTGAGCTGAGGTCGTTGATCCAACTC | 0.846 | 1.89 | -1.04 | -0.726 | 0.267 | 4.2 | 0.439 | 1.55 | -1.01 | 1.1
23 | GCAGACAGGTTAAACGCAGGTAACTCAGGGTGGC | 0.14 | -0.197 | -0.311 | -1.1 | -0.225 | 0.235 | -0.788 | 1.11 | -0.374 | 1.12
24 | TAGCCTAGGTCCGATCGGGCCAGTATACGCTATA | -1.07 | -0.553 | -0.601 | -1.51 | -1.58 | -1.01 | -1.16 | -1.17 | -1.53 | -1

Reference: the supplement of paper PMC6555819
